Reference: PubChem BioAssay
Active and inactive are the calls of the source.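 How the source made its calls, unless noted: active means fluorescence slope higher than the sample average by over 3 SD (cut at about -0.22 in these data, passing the limit was not always enough); inactive means the rest.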

How the values were obtained:
[1] = inhibitors of TNFa-induced NFkB p65 translocation, primary screen, imaging, HUVEC, MLSMR starter and 10KST1 sets (AID 438;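 active means inhibition above 20% together with a positive visual image hit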;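 further: compound added about 3h40 before a 20 min TNFalpha stimulation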;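 on inhibition: signal is the nuclear over cytoplasmic p65 intensity ratio per well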); details: HUVEC TNFa-induced p65 nuclear translocation; cell count: measured here: nuclei count (cytotoxicity indicator), at 2.08 µM; inhibition: at 2 µM, stronger effect = higher value, 0% TNFa-plus-vehicle, 100% no-TNFa wells
[2] = inhibitors of mutant huntingtin aggregation, primary screen, imaging, exon1htt(103Q)mCFP cells, high-content imaging (AID 483;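 active means visual image review flags a hit and inhibition of aggregation exceeds 20%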;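 further: compound exposure lasted 3 days before fixation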;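 on nuclei count: percent of the per-plate median nuclei count of sample wells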); details: exon1htt(103Q)mCFP cell line, aggregate imaging, at 2 µM; inhibition of aggregation: stronger effect = higher value; nuclei count: measured here: cell count, toxicity
[3] = inhibitors of E-selectin induction by TNFa, primary screen, imaging, HUVEC, immunofluorescence, MLSMR starter and 10KST1 sets (AID 487;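 active means visually confirmed hit in the image check and inhibition above 20%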;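 on inhibition: signal is fraction of cell area covered by stained E-selectin grains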;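 on nuclei count: 100% = median nuclei count of all wells on the same plate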); details: HUVEC TNFalpha-induced E-selectin immunofluorescence imaging, at 2 µM; inhibition: stronger effect = higher value; nuclei count: measured here: cell number, toxicity
[4] = target: Voltage-gated potassium channel subunit beta-2 (Rattus norvegicus) (UniProt P62483); assay: KvBeta enzyme negative modulators, primary screen, biochemical, NADPH fluorescence (AID 622); details: recombinant KvBeta, 4-cyanobenzaldehyde reduction, at 10 µM, stronger effect = higher value;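 further: slope of raw intensity against log time taken from 70 to 1610 s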
Voltage-gated potassium channel subunit beta-2 (Rattus norvegicus), sequence (P62483 whole entry, looked up): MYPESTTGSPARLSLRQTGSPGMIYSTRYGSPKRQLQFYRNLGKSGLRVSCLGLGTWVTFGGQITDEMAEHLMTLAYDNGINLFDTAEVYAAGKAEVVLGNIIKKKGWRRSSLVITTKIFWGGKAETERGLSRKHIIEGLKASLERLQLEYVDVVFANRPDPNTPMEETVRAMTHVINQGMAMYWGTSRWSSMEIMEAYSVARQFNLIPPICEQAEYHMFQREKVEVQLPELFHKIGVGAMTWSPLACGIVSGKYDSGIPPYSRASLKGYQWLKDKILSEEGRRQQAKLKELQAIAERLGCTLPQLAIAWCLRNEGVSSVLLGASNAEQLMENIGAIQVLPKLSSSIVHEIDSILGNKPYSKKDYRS

[5] = target: Voltage-gated potassium channel subunit beta-2 (Rattus norvegicus) (UniProt P62483); assay: KvBeta positive modulators, primary screen, biochemical, NADPH fluorescence (AID 623;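 active means NADPH fluorescence slope more negative than the mean of all samples by about 3 SD, 99.7% confidence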;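 further: fluorescence intensity change per second fitted from 20 to 320 s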); details: Recombinant KvBeta, NADPH fluorescence decrease slope, 10 min; at 10 µM; stronger effect = lower value
[6] = target: Alpha-2C adrenergic receptor (Homo sapiens) (UniProt P18825); assay: modulators of alpha2C/GIRK thallium flux, primary screen, cell-based, HEK293 alpha2C/GIRK1/2 (AID 624;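 active means fluorescence slope after compound addition differing from the mean of all screened samples at 99.7% confidence, in either direction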;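 further: slope of fluorescence ratio to pre-addition baseline per second over 15 to 24 s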); details: thallium flux BTC fluorescence, at 10 µM, actives lie on both sides
Alpha-2C adrenergic receptor (Homo sapiens), sequence (P18825 whole entry, looked up): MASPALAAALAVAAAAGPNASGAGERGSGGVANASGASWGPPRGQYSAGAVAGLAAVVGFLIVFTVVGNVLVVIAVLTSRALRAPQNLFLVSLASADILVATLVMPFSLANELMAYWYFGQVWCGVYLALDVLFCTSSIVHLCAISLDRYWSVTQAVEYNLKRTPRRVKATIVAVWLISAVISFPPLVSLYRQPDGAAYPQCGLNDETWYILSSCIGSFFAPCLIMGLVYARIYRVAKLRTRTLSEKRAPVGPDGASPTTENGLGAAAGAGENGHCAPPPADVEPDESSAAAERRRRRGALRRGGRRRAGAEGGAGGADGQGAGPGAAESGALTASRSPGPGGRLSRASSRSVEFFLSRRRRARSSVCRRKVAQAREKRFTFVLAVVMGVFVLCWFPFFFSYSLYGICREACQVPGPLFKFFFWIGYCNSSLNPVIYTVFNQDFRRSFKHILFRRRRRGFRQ

[7] = inhibitors of Sendai virus-induced IRF3 signaling, primary screen, TLR/RLR signaling modifier project, cell-based, Sendai virus stimulus, luciferase, 10K MLSCN set (AID 602276;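 active means inhibition at or above 50% at 10 µM; inactive means inhibition below 50%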;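 further: firefly luciferase from ISG56 promoter only with Renilla not read in this screen; 0% = Sendai virus plus DMSO and 100% = medium plus DMSO without virus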); details: HEK293 RL24 IRF3 luciferase reporter, at 10 µM, stronger effect = higher value
[8] = inhibitors of poly I:C-induced TLR3 signaling, primary screen, cell-based, poly I:C stimulus, luciferase, 10K MLSCN set (AID 602277;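 active means inhibition of the reporter signal at or above 50%; inactive means inhibition below 50%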); details: HEK293-TLR3 RL24 IRF3 luciferase reporter, at 10 µM, stronger effect = higher value

Compound | cell count [1] | inhibition [1] | inhibition of aggregation [2] | nuclei count [2] | inhibition [3] | nuclei count [3] | fluorescence slope [4] | NADPH fluorescence slope [5] | slope [6] | inhibition [7] | inhibition [8]
CC1(C)CNC(=O)CC(C)(C)N1O | 379 | 4% (inactive) | 7.9% (inactive) | 89.4% | -66.8% (inactive) | 110% | -0.497 (inactive) | -6.2e-06 (inactive) | 0.00315 (inactive) | -4.83% (inactive) | 19.7% (inactive)
OC(CCN1CCOCC1)(c1ccc(Cl)cc1)C1CCCCC1 (stereo not drawn) | 663 | -1% (inactive) | -1.2% (inactive) | 48.5% | 37.9% (inactive) | 120% | -0.588 (inactive) | -2.6e-05 (inactive) | 0.00224 (inactive) | -9.83% (inactive) | -48.9% (inactive)
Cc1cc(C)cc(N2C(=O)CC(N3CCOCC3)C2=O)c1 (stereo not drawn) | 459 | 3% (inactive) | -4.9% (inactive) | 105% | 38.6% (inactive) | 98.8% | -0.355 (inactive) | 3e-05 (inactive) | 0.00693 (inactive) | 13.8% (inactive) | 32.5% (inactive)
CCc1nnc2sc(-c3cc(-c4ccccc4)nc4ccccc34)nn12 | 267 | 5.4% (inactive) | 7.4% (inactive) | 87% | 3.3% (inactive) | 90.4% | -0.436 (inactive) | 2.9e-06 (inactive) | 0.00312 (inactive) | 8.15% (inactive) | 26.8% (inactive)
Nc1nnnn1/N=C/c1ccccc1OCc1ccccc1 | 474 | 4.5% (inactive) | -2.8% (inactive) | 101% | -283% (inactive) | 138% | -0.496 (inactive) | -4.4e-05 (inactive) | 0.00612 (inactive) | 7.71% (inactive) | 0.143% (inactive)
O=C(NCc1cccnc1)c1ccccn1 | 354 | -11% (inactive) | -7.8% (inactive) | 113% | -18.1% (inactive) | 108% | -0.466 (inactive) | -4.5e-06 (inactive) | 0.00661 (inactive) | 3.99% (inactive) | -3.56% (inactive)
CCOc1ccccc1NC(=O)CN(c1ccc(C)cc1)S(=O)(=O)c1c(C)noc1C | 322 | 2.2% (inactive) | 20.6% (inactive) | 97.9% | 35.2% (inactive) | 64.7% | -0.606 (inactive) | -6.6e-05 (inactive) | 0.00658 (inactive) | 6.02% (inactive) | 28.1% (inactive)
Cc1cc(C(=O)Nc2nc3c(s2)CCCC3)cs1 | 347 | 7.6% (inactive) | -12.3% (inactive) | 111% | -6.3% (inactive) | 107% | -0.532 (inactive) | 1.1e-05 (inactive) | 0.00523 (inactive) | -47% (inactive) | -131% (inactive)
